# Assay results taken from PubChem BioAssay (NCATS).
# Records with an inconclusive call do not appear. Where a call stands in place of a potency, no number is given. Values without a mark were called inactive. Calls of active or inactive are those of the source. The call rests on the fitted dose curve; in most records, active means well fitted inhibition curve with a large enough effect; inconclusive means small, poorly fitted or top-dose-only effect; inactive means no such curve, though single readings can be large or run the other way.
# Tested on: Zika virus NS2B-NS3 protease (linked construct)
# Experiment: Primary screen NINDS Rhodamine qHTS for Zika virus inhibitors (AID 1347160); further: nearly all actives have a fitted effect of over 55% in size
# Conditions: purified NS2B-NS3 protease, Rhodamine110 substrate fluorescence; series mostly up to 57.1 µM
# In short: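 Aprotinin served as in-plate control. Conditions: 25 nM linked NS2B-NS3, pH 8.0 Tris buffer, titrated compounds, 15 min preincubation and 15 min reaction with 1.5 microM Rhod110 substrate at room temperature.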
Structure (SMILES),Potency,"activity change, negative = inhibition"
C/C=C/C1=CC2=C(CO1)C(=O)C(C)(O)C(OC(=O)c1c(C)cc(OC)cc1O)C2 (centres undefined),inactive,–
CCCn1c(=O)c2[nH]c(-c3ccc(OCC(=O)O)cc3)nc2n(CCC)c1=O,inactive,–
COc1ccc(CCC(=O)c2c(O)cc(O)cc2O[C@@H]2O[C@H](CO)[C@@H](O)[C@H](O)[C@H]2O)cc1,inactive,–
C=CC(C)(C)c1[nH]c2ccccc2c1C[C@@H]1NC(=O)[C@H](Cc2c[nH]c3ccccc23)NC1=O,inactive,–
COc1cc(-c2ncn(/C=C\C(=O)OC(C)C)n2)cc(C(F)(F)F)c1,inactive,–
C=C1CC[C@@H]2[C@](C)(CO[C@@H]3O[C@H](CO)[C@@H](O)[C@H](O)[C@H]3O)[C@H](O)CC[C@@]2(C)[C@@H]1C/C=C1/C(=O)OC[C@H]1O,inactive,–
CC1CC(O)/C=C/C(O)C(O)CC(=O)Cc2c(Cl)c(O)cc(O)c2C(=O)O1 (centres undefined),inactive,–
Cc1cc2c(c(=O)[nH]1)OC(C(O)CC(C)C)O2 (centres undefined),inactive,–
C[C@@H]1O[C@@H](O[C@H]2[C@@H]3C=CO[C@@H](O[C@@H]4O[C@H](CO)[C@@H](O)[C@H](O)[C@H]4O)[C@@H]3[C@@]3(CO)O[C@@H]23)[C@H](OC(=O)/C=C/c2ccccc2)[C@H](O)[C@H]1O,inactive,–
COC(=O)C[C@H]1[C@]2(C)C3=C(C)[C@H](c4ccoc4)C[C@H]3O[C@@H]2[C@H](OC(C)=O)C2[C@](C)(C(=O)OC)C=CC(=O)[C@@]21C (some centres undefined),inactive,–
CC1CC2OC3(OC2C(C)(C)O)C1C1(C)CCC24CC25CCC(O[C@@H]2OC[C@@H](O)[C@H](O)[C@H]2O)C(C)(C)C5CC=C4C1(C)C3O (some centres undefined),inactive,–
NC(=O)Nc1cc(-c2cccc(F)c2)sc1C(=O)NC1CCCNC1 (centres undefined),inactive,–
N#Cc1ccc(-c2cnc3[nH]cc(NC(=O)c4cccnc4)c3c2)cc1,inactive,–
CC1(C)CCCC2(C)C1CC=C1C(=O)OC(O)C12O (centres undefined),inactive,–
COC(=O)C(C)C1CCC2(C)C(=O)C=CC(C)(O)C2C1O (centres undefined),inactive,–
CC(=O)O[C@H]1CC[C@@]2(C)C(CC[C@@H](C)[C@]23Cc2c(O)cc4c(c2O3)CN([C@@H](CCC(=O)O)C(=O)O)C4=O)C1(C)C (some centres undefined),inactive,–
CC1(C)CCCC2(C)C1CC(=O)C13CC(CCC12)C(O)(CO)C3 (centres undefined),inactive,–

Structure (SMILES),Potency,"activity change, negative = inhibition"
O=C1NC(=O)C(c2cn3c4c(cccc24)CCC3)C1c1c[nH]c2ccccc12 (centres undefined),inactive,–
C(#Cc1nc2ncccc2nc1OCCN1CCCC1)c1ccccc1,inactive,–
C/C(=C/CO)CC[C@@H]1[C@@](C)(O)CCC2C(C)(C)CCC[C@]21C (some centres undefined),inactive,–
CC1(O)CC(O)C2(O)C=COC(O[C@@H]3O[C@H](CO)[C@@H](O)[C@H](O)[C@H]3O)C12 (some centres undefined),inactive,–
CCOC(=O)C(CCc1ccccc1)NC(C)C(=O)N1C(=O)N(C)CC1C(=O)O (centres undefined),inactive,–
CCC[C@@H]1O[C@@H]2C[C@H]3[C@@H]4CCC5=CC(=O)C=C[C@]5(C)[C@H]4[C@@H](O)C[C@]3(C)[C@]2(C(=O)CO)O1,inactive,–
Clc1cc2c(NC3CCCC3)nnc(-c3ccncc3)c2cc1Cl,inactive,–
CC1OC(O[C@H]2CC[C@@]3(C)C(CC[C@]4(C)C3CC=C3C5CC(C)(C)CC[C@]5(C(=O)OC5OC(CO)C(OC6OC(COC7OCC(O)C(O)C7O)C(O)C(O)C6O)C(O)C5O)CC[C@]34C)C2(C)C)C(O)C(O)C1OC1OCC(OC2OCC(O)C(O)C2O)C(O)C1O (some centres undefined),–,-22.7% [at 10.7 µM]
COc1ccc2c(OC)c3ccoc3nc2c1OC,inactive,–
Cc1cc(C(=O)Nc2cccc(C(=O)Nc3cccc(C(F)(F)F)c3)c2)on1,inactive,–
C=C(C)C1Cc2cc(C(=O)OC3OC(CO)C(O)C(O)C3O)ccc2O1 (centres undefined),inactive,–
N#C[C@@H]1C[C@H](F)CN1C(=O)CNC1[C@H]2CN(C(=O)c3ccc(F)cc3)C[C@@H]12 (some centres undefined),inactive,–
COC(=O)C1=CO[C@@H](O[C@@H]2O[C@H](CO)[C@@H](O)[C@H](O)[C@H]2O)[C@H]2[C@@H]1CC(OC)O[C@@H]2C (some centres undefined),inactive,–
CC(C)=CCC/C(C)=C/CCC1(C)Oc2c(c(O)cc3c2CN(C(CCC(=O)O)C(=O)O)C3=O)CC1O (centres undefined),inactive,–
CCN1CCN(Cc2ccc(Nc3ncc(F)c(-c4cc(F)c5nc(C)n(C(C)C)c5c4)n3)nc2)CC1,inactive,–
CC1=CC(=O)[C@H]2C(C)(C)CCC[C@]2(C)[C@@]1(O)CO,inactive,–
O=C(/C=C/c1ccc(O)cc1)OC1[C@H](O)CC(O)(C(=O)O)C[C@H]1O (some centres undefined),inactive,–
